PubChem BioAssay (EPA / NIEHS)
The source made the active and inactive calls. Rule for the calls: active = hit-call score of the fitted dose curve at least 0.9, where 1 is the maximum; inactive = score below 0.9.

Legend:
[1] = ATG_DR4_LXR_CIS: Attagene CIS-FACTORIAL HepG2 Assay for human Liver X Receptor (LXR), DR4 submotif (AID 2282929); conditions: HepG2 Attagene DR4 cis-reporter, mRNA transcription; AC50: actives raise or lower the signal unless noted; outcome: actives raise or lower the signal unless noted
Outline: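 After transient transfection with multiplexed cis-promoter reporter units, HepG2 cells received test chemicals for 24 h. Reporter mRNA induction, detected by fluorescence after RT-PCR and capillary electrophoresis, was scored relative to DMSO.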

[2] = ATG_AP_1_CIS: Attagene CIS-FACTORIAL HepG2 Assay for human Activator Protein 1 (AP-1) (AID 2282931); conditions: HepG2 Attagene cis-factorial AP-1 reporter mRNA; actives raise or lower the signal
Outline: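 After 24 h incubation with test chemical, RNA from transfected HepG2 cells was reverse-transcribed, amplified, fluorescently labelled and digested before capillary electrophoresis. Reporters were driven by cis-regulatory promoters; activity fitted bidirectionally versus DMSO.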

[3] = ATG_AP_2_CIS: Attagene CIS-FACTORIAL HepG2 Assay for human Activator Protein 2 (AP-2) (AID 2282932); conditions: HepG2 AP-2 cis-reporter, Attagene transcription factor profiling; AC50: actives raise or lower the signal unless noted; outcome: actives raise or lower the signal unless noted
Outline: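 Transiently transfected HepG2 cells are exposed to chemical for 24 h. Reporter transcripts are then measured as fluorescence following RT-PCR and capillary separation, and gain- or loss-of-signal is fitted relative to DMSO.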

[4] = ATG_BRE_CIS: Attagene CIS-FACTORIAL HepG2 Assay for human Bone Morphogenetic Protein (BMP) Response Element (BRE) (AID 2282933); conditions: HepG2 BMP response element reporter, Attagene transcription factor profiling; actives raise or lower the signal
Outline: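 HepG2 cells transiently transfected with multiplexed cis-element reporter units were dosed with chemical for 24 h. Reporter mRNA was measured by RT-PCR with fluorescent labelling, HpaI digestion and capillary electrophoresis; bidirectional fitting relative to DMSO.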

[5] = target: Retinoic acid receptor alpha (Homo sapiens) (UniProt P10276); test: ATG_DR5_RAR_CIS: Attagene CIS-FACTORIAL HepG2 Assay for human Retinoic Acid Receptor Alpha (RARE), DR5 submotif (AID 2282934); conditions: HepG2 Attagene cis-factorial RARE DR5 reporter, mRNA; actives raise or lower the signal;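 for AC50: reporter responds to endogenous RAR alpha beta and gamma in HepG2 not RARA alone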
Outline: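 Reporter transcripts from a DR5-regulated unit, measured via RT-PCR plus capillary electrophoresis, reflect endogenous RAR activity in transiently transfected human HepG2 liver cells. Exposure lasted 24 h; gain or loss of signal scored against DMSO.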

[6] = target: Transcription factor E2F1 (Homo sapiens) (UniProt Q01094); test: ATG_E2F_CIS: Attagene CIS-FACTORIAL HepG2 Assay for human E2F Transcription Factor 1 (AID 2282935); conditions: HepG2 Attagene cis-reporter, E2F reporter RNA transcripts; actives raise or lower the signal
Outline: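 Fluorescent RT-PCR products, digested with HpaI for 2 h at 37 C, are separated by capillary electrophoresis. Source RNA comes from transfected HepG2 cultures treated for 24 h.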

[7] = ATG_E_Box_CIS: Attagene CIS-FACTORIAL HepG2 Assay for human Enhancer Box (E-box) (AID 2282936); conditions: HepG2 E-box cis-reporter transcription, actives raise or lower the signal
Outline: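 Fluorescent reporter fragments separated by capillary electrophoresis gave the signal; mRNA came from HepG2 cells transfected with cis-element reporters and treated 24 h. Curves fitted bidirectionally relative to DMSO controls.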

[8] = ATG_M_61_CIS: Attagene CIS-FACTORIAL HepG2 Assay for M61 Transcription Factor (Internal Marker) (AID 2282937); conditions: HepG2 Attagene CIS-FACTORIAL M61 internal marker reporter; actives raise or lower the signal
Outline: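 Using transiently transfected HepG2 liver cells, reporter transcript levels were assessed 24 h post-dosing by RT-PCR and capillary electrophoresis. Changes in either direction were fitted relative to DMSO controls.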

[9] = ATG_M_19_CIS: Attagene CIS-FACTORIAL HepG2 Assay for M19 Transcription Factor (Internal Marker) (AID 2282939); conditions: HepG2 Attagene CIS-FACTORIAL M19 internal marker reporter; actives raise or lower the signal
Outline: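 HepG2 cells transiently transfected with cis-regulated multiple reporter transcription units were dosed for 24 h; reporter mRNA was quantified by RT-PCR, 6-FAM primer-extension labelling, HpaI digestion and capillary electrophoresis, with bidirectional fitting against DMSO baseline.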

[10] = ATG_ERE_CIS: Attagene CIS-FACTORIAL HepG2 Assay for Estrogen Response Element (ERE) (AID 2282940); conditions: HepG2 ERE cis-reporter, Attagene RNA transcript; actives raise or lower the signal
Outline: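 HepG2 cells transiently transfected with cis-promoter-driven multiplexed reporter transcription units report endogenous TF activity. After 24 h compound exposure, reporter mRNA is quantified by RT-PCR with capillary electrophoresis fluorescence; bidirectional fitting versus DMSO baseline.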

[11] = ATG_Ets_CIS: Attagene CIS-FACTORIAL HepG2 Assay for human Erythroblast Transformation Specific (ETS) (AID 2282941); conditions: HepG2 ETS cis-reporter transcription; AC50: actives raise or lower the signal unless noted; outcome: actives raise or lower the signal unless noted
Outline: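 Cis-regulated reporter mRNA induction in HepG2 (transient transfection), 24 h exposure, RT-PCR plus capillary electrophoresis detection; DMSO serves as negative control and baseline.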

[12] = target: Hepatocyte nuclear factor 3-beta (Homo sapiens) (UniProt Q9Y261); test: ATG_FoxA2_CIS: Attagene CIS-FACTORIAL HepG2 Assay for human Forkhead box A2 (FOXA2) (AID 2282942); conditions: HepG2 cis-reporter transcription factor activity, 24 h; actives raise or lower the signal
Outline: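 Fluorescence signal of reporter cDNA fragments, separated by capillary electrophoresis, reflects endogenous transcription factor activity in transfected HepG2 after 24 h. Both increases and decreases fitted against DMSO.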

[13] = ATG_FoxO_CIS: Attagene CIS-FACTORIAL HepG2 Assay for human Forkhead box O (FoxO) (AID 2282943); conditions: HepG2 Attagene cis-reporter, FoxO element, mRNA; actives raise or lower the signal
Outline: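 Endogenous transcription factor activity read from multiplexed cis-promoter reporter transcripts in transiently transfected HepG2, 24 h after dosing. Reporter RNA measured via RT-PCR plus capillary electrophoresis of FAM-labeled products; gain or loss relative to DMSO.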

[14] = ATG_GATA_CIS: Attagene CIS-FACTORIAL HepG2 Assay for human GATA Binding Protein (AID 2282944); conditions: HepG2 GATA cis-element reporter, Attagene multiplex mRNA; actives raise or lower the signal
Outline: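 HepG2 cells transiently transfected with multiplexed cis-element reporter units reflecting endogenous transcription factor activity; reporter mRNA measured after 24 h dosing by RT-PCR, 6-FAM labeling, HpaI digestion and capillary electrophoresis. Bidirectional fitting versus DMSO baseline.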

[15] = target: Bile acid receptor (Homo sapiens) (UniProt Q96RI1); test: ATG_IR1_CIS: Attagene CIS-FACTORIAL HepG2 Assay for human Nuclear Receptor Subfamily 1 Group H Member 4 (NR1H4), IR1 submotif (AID 2282946); conditions: IR1 reporter transcription, actives raise or lower the signal
Outline: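 HepG2 cells transiently transfected with multiplexed cis-element reporter units read endogenous transcription factor activity. After 24 h compound exposure, reporter mRNA was quantified by RT-PCR, fluorescent labelling, HpaI digestion and capillary electrophoresis; bidirectional fitting versus DMSO baseline.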

[16] = ATG_GRE_CIS: Attagene CIS-FACTORIAL HepG2 Assay for human Glucocorticoid Response Elements (GRE) (AID 2282947); conditions: HepG2 GRE cis-reporter, Attagene multiplex mRNA; AC50: actives raise or lower the signal unless noted; outcome: actives raise or lower the signal unless noted
Outline: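 Multiplexed cis-reporter mRNA induction, HepG2, 24 h post-dose. RT-PCR, FAM-labelled, HpaI-digested amplicons by CE. Bidirectional fit vs DMSO.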

[17] = ATG_ISRE_CIS: Attagene CIS-FACTORIAL HepG2 Assay for human Interferon Regulatory Factor 1 (IRF1) binding to an Interferon-Stimulated Response Element (ISRE) (AID 2282948); conditions: HepG2 ISRE cis-reporter (Attagene), mRNA transcription readout; actives raise or lower the signal
Outline: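 Multiplexed mRNA reporter readout in human liver HepG2 cells: cis-element-driven reporters transfected, compound added for 24 h, transcripts amplified, fluorescently labelled and sized by capillary electrophoresis; curve fitting bidirectional against DMSO.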

[18] = ATG_EGR_CIS: Attagene CIS-FACTORIAL HepG2 Assay for human Early Growth Response 1 (EGR1) (AID 2282938); conditions: HepG2 Attagene CIS-FACTORIAL EGR reporter mRNA; actives raise or lower the signal
Outline: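 Fluorescent capillary-electrophoresis signal of reporter cDNA fragments serves as read-out. HepG2 cells bear transiently transfected cis-promoter reporter units and are exposed 24 h; gain- or loss-of-signal is fitted against DMSO.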

[19] = ATG_GLI_CIS: Attagene CIS-FACTORIAL HepG2 Assay for human Zinc Finger Protein GLI1 (AID 2282945); conditions: HepG2, Attagene cis-factorial reporter mRNA, GLI element; actives raise or lower the signal
Outline: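 Bidirectional curve fits relative to DMSO, using reporter mRNA levels from RT-PCR plus capillary electrophoresis. Cells were HepG2 transiently carrying cis-regulated reporter constructs, harvested 24 h after dosing.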

Measured: AC50

Transcription factor E2F1 (Homo sapiens), sequence (Q01094 whole entry, looked up): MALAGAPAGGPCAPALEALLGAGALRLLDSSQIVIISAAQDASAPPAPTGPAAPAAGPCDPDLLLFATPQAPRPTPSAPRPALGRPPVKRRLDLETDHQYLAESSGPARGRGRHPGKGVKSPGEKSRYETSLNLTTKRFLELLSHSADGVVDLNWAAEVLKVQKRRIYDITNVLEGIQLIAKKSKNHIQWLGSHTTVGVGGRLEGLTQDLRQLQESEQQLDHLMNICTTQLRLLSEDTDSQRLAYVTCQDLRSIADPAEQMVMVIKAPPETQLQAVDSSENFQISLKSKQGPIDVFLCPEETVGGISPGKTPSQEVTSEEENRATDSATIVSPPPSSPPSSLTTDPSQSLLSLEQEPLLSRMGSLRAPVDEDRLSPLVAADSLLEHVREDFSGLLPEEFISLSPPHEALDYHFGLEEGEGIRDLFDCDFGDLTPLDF
Bile acid receptor (Homo sapiens), sequence (Q96RI1 whole entry, looked up): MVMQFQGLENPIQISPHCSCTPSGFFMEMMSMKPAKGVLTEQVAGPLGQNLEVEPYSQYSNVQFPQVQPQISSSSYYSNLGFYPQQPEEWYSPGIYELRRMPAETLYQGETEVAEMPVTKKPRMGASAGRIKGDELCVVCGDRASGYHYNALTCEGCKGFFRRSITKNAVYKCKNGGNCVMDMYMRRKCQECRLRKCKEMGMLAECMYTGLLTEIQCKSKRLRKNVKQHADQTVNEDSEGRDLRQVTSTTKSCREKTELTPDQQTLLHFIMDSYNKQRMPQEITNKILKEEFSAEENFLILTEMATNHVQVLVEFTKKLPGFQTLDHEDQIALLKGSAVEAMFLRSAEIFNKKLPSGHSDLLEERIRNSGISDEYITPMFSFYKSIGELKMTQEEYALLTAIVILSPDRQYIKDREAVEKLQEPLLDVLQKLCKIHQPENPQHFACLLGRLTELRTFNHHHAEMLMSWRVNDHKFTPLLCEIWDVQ
Hepatocyte nuclear factor 3-beta (Homo sapiens), sequence (Q9Y261 whole entry, looked up, the tested form may be a part): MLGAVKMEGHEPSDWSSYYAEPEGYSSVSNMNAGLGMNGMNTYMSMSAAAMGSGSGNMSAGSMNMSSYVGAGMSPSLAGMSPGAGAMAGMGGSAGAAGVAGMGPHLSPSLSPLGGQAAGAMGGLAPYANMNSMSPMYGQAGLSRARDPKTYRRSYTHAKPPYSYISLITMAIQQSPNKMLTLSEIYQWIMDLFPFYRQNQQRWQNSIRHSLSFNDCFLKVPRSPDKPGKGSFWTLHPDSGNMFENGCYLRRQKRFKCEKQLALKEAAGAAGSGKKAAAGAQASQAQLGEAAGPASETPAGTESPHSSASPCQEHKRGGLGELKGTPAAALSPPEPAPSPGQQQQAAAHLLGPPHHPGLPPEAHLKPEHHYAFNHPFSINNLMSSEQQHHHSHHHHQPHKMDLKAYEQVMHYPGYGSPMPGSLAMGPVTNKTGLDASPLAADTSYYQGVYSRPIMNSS
Retinoic acid receptor alpha (Homo sapiens), sequence (P10276 whole entry, looked up): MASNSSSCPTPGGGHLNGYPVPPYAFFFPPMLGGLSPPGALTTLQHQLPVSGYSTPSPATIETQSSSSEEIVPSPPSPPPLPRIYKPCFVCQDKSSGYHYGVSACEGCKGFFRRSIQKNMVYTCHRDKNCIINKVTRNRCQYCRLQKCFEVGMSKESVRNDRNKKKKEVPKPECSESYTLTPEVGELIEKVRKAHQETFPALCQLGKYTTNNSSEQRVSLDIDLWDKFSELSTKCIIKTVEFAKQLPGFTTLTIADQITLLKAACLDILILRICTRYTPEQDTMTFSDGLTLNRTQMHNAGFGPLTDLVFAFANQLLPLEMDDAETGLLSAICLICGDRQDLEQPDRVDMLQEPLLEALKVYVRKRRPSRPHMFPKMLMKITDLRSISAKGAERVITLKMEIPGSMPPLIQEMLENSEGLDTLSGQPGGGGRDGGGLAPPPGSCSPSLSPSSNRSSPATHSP

CCCCCCCCCCCCCCCC(=O)OC
inactive: [1] | [2] | [3] | [4] | [5] | [6] | [7] | [8] | [9] | [10] | [11] | [12] | [13] | [14] | [15] | [16] | [17]

O=C1OC(=O)C(F)(F)C1(F)F
inactive: [1] | [4] | [5] | [6] | [7] | [8] | [18] | [9] | [10] | [11] | [12] | [13] | [14] | [15] | [16] | [17]

COc1ccc(C#N)cc1
inactive: [1] | [3] | [4] | [5] | [6] | [7] | [8] | [18] | [9] | [10] | [11] | [12] | [14] | [15] | [16] | [17]

CC(C)(C)c1ccc(CCC=O)cc1
inactive: [1] | [2] | [3] | [4] | [6] | [7] | [8] | [9] | [11] | [12] | [14] | [19] | [15] | [16] | [17]
active: [5] 72.3 µM | [10] 144 µM

COc1ccccc1NC(=O)c1cc2ccccc2cc1O
active: [1] 41.9 µM | [4] 26.1 µM | [7] 26.7 µM | [18] 52.9 µM | [11] 46.5 µM | [13] 100 µM | [14] 41.1 µM | [15] 68.8 µM | [16] 100 µM | [17] 82.7 µM
inactive: [3] | [5] | [6] | [8] | [9] | [10] | [12]

CCCCCCCCCC=CCC1CC(=O)OC1=O (centres undefined)
inactive: [1] | [2] | [3] | [4] | [6] | [7] | [8] | [18] | [9] | [11] | [12] | [13] | [14] | [15] | [16] | [17]

CCc1ccccc1O
inactive: [1] | [2] | [4] | [5] | [6] | [7] | [8] | [18] | [9] | [10] | [11] | [12] | [14] | [19] | [15] | [16] | [17]

CCC(=O)O
inactive: [1] | [2] | [3] | [4] | [5] | [6] | [7] | [8] | [9] | [10] | [11] | [12] | [13] | [14] | [16] | [17]

CC(=O)Nc1ccc(O)cc1
inactive: [1] | [2] | [3] | [4] | [5] | [6] | [7] | [8] | [18] | [9] | [11] | [12] | [14] | [19]

O=C(O)CCC(F)(F)C(F)(F)C(F)(F)C(F)(F)C(F)(F)C(F)(F)F
inactive: [2] | [3] | [4] | [6] | [7] | [8] | [18] | [9] | [10] | [11] | [12] | [14] | [19] | [15] | [16] | [17]
active: [1] 100 µM | [5] 51 µM
